Consider 25 molecules from PubChem BioAssay (NCATS).

Inconclusive results are not listed. A number with no mark means an inactive call. The source made the active and inactive calls. The call rests on the fitted dose curve; in most records, active means well fitted curve in the direction sought with a large enough effect; inconclusive means small, poorly fitted or top-dose-only effect, or another doubt; inactive means no such curve, though single readings can be large; an effect the other way counts as inactive or inconclusive.

For assay [1], the system named is HEK293T. Briefly: qHTS assay to identify novel small-molecules to repurpose for Merkel cell carcinoma treatment (AID 1296009). Further: nearly all actives have a fitted effect of over 60% in size. The conditions noted are these: MCC and control cell lines, CellTiter-Glo viability, 72 h; series mostly up to 44.8 µM. The method in brief:
(§1)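 Luminescence from CellTiter-Glo, read 10 min after addition at room temperature, reported viability following a 72 hr, 37 degree celsius treatment with NPC or MIPE compounds in titration; values normalized to plate controls.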
A general note: In qHTS, concentration-response curves come from the screen itself.

In assay [2] the test system is NIH3T3. The description is as above. The following applies: MCC and control cell lines, CellTiter-Glo viability, 72 h; at 44.8 µM (top of the series) unless noted. A digest of the protocol:
as §1
(In general: Cellular ATP, detected with luciferase, serves as a proxy for viable cell number.)

The subject of assay [3] is C33A. The experiment in a line: Primary qHTS to identify gynecologic anti-cancer compounds using libraries of approved drugs and bioactive compounds (AID 1345084). Further: on the % scale 0 is the no-effect control and ±100 the full control effect; nearly all actives have a fitted effect of over 55% in size. The following applies: Gynecologic cancer cell panel viability, ATPlite luminescence, 48 h; series mostly up to 57.5 µM. A digest of the protocol: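 Measured: luminescence after ATPlite addition (15 min, RT). Exposure: 48 h, 37 C, 5% CO2.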

`C=CC(C)(O)CC/C=C(\C)C(=O)OCC1OC(OC2CCC3(C)C(CCC4(C)C3CC=C3C5CC(C)(C)C(O)CC5(C(=O)O)CCC34C)C2(C)C)C(O)C(OC2OC(CO)C(O)C(OC3OC(CO)C(O)C(OC4OC(COC5OC(CO)C(O)C(O)C5O)C(O)C(O)C4O)C3O)C2O)C1O` (stereo not given): the outcome in assay [1] and in assay [2] was “inactive [at 9.27 µM]” throughout. Also, the activity change, negative = cytotoxicity in assay [3] was 4.36% [at 6.55 µM].

Turning to `CC(/C=C/C1(O)C(C)(C)CC(O)CC1(C)O)OC1OC(CO)C(O)C(O)C1O` (stereo not given), the Potency entry in assay [1] and in assay [3] was “inactive” each time. The outcome in assay [2] is “inactive [at 17.4 µM]”.

In the case of `CC1CCC2(C)C(CC(O)C(O)C23CO3)C1(C)CCC1=CC(O)OC1=O` (stereo not given), the Potency entry in assay [1] and in assay [3] was “inactive” in each case.

Regarding `C=C1CCC2C(OC(=O)C2(O)COC(C)=O)C2C(=C)C(O)CC12` (stereo not given), the Potency entry in assay [1] and in assay [3] was “inactive” throughout.

In the case of `CC1(C)O[C@@]2(C)CC[C@@H]1C[C@@H]2OC1OC(CO)C(O)C(O)C1O` (stereo not given in full), the Potency entry in assay [1] and in assay [3] was “inactive” each time.

With `CC1=C(C)C(=O)OC(C(C)(O)C2CCC3C4CC=C5CC(OC6OC(COC7OC(CO)C(O)C(O)C7O)C(O)C(O)C6O)CC(O)C5(C)C4CCC32C)C1` (stereo not given), the Potency result in assay [1] and in assay [3] was “inactive” each time.

Regarding `CC1C/C=C/C=C\CCCCC(O)C/C=C/C(=O)O1` (stereo not given), the Potency entry in assay [1] and in assay [3] was “inactive” throughout. Besides, the molecule was called inactive in assay [2].

As to `COC(=O)[C@]12C(=O)C(C)=C(O)[C@@]1(C)C(C)=CC1[C@@]34CC[C@@H](OC(C)=O)C(C)(C)C3[C@H](C[C@]12C)OC4=O` (stereo not given in full), the Potency result in assay [1] and in assay [3] was “inactive” in each case.

Consider `COC(=O)[C@H](OC(C)=O)[C@H]1C(C)(C)C(=O)[C@H]2CC3=C4CC(=O)O[C@@H](c5ccoc5)[C@]4(C)CCC3[C@@]1(C)C2=O` (stereo not given in full), for which the Potency entry in assay [1] and in assay [3] was “inactive” each time. The outcome in assay [2] was “inactive [at 17.4 µM]”.

Take `COC1=CC(=O)O[C@@H](/C=C/c2ccccc2)[C@@H]1O`: the Potency result in assay [1] and in assay [3] was “inactive” throughout. The outcome in assay [2] was inactive.

Take `COc1cc(/C=C/C(=O)OC2CC(OC(C)=O)C(OC(C)=O)C3C2CCC2C(=O)OC(c4ccoc4)CC23C)ccc1O[C@@H]1O[C@H](CO)[C@@H](O)[C@H](O)[C@H]1O` (stereo not given in full): the Potency result in assay [1] and in assay [3] was “inactive” each time.

With `C[C@@H]1O[C@@H](O[C@H]2[C@H](O[C@H]3[C@H](O[C@H]4CC[C@@]5(CO)C(CC[C@]6(C)C5CC=C5C7CC(C)(C)C[C@@H](O)[C@]7(C)CC[C@]56C)C4(C)C)O[C@H](C(=O)O)[C@@H](O)[C@@H]3O)OC[C@@H](O)[C@@H]2O)[C@H](O)[C@H](O)[C@H]1O` (stereo not given in full), in assay [1], the outcome is “inactive [at 9.27 µM]”. Further, the activity change, negative = cytotoxicity in assay [3] was -1.54% [at 11.6 µM].

As for `CC1(CO)CC[C@]2(C(=O)O[C@@H]3O[C@H](CO)[C@@H](O)[C@H](O)[C@H]3O)CC[C@]3(C)C(=CCC4[C@@]5(C)C[C@H](O)[C@H](O[C@@H]6OC[C@@H](O)[C@H](O)[C@H]6O)[C@@](C)(CO)C5CC[C@]43C)C2C1` (stereo not given in full), the outcome in assay [1] is “inactive [at 9.27 µM]”. In assay [3], the activity change, negative = cytotoxicity was 5.37% [at 11.6 µM].

Consider `COC1CC(=O)CCC(C)OC(=O)CC1O` (stereo not given), for which the Potency entry in assay [1] and in assay [3] was “inactive” throughout.

In the case of `Cc1c(CN(C)C(=O)/C=C/c2cnc3c(c2)CCC(=O)N3)oc2ccccc12`, the Potency entry in assay [1] and in assay [3] was “inactive” throughout.

Take `Cc1ccc2c(c1)C=Cc1cc(C)ccc1C2c1cn(Cc2ccc(C(=O)Nc3nn[nH]n3)o2)c(=O)[nH]c1=S`: the Potency result in assay [1] and in assay [3] was “inactive” in each case.

For `C=CC(C)(O)CO[C@@H]1O[C@H](CO)[C@@H](O)[C@H](O)[C@H]1O` (stereo not given in full), the Potency result in assay [1] and in assay [3] was “inactive” throughout.

In the case of `CCC(C)/C=C(C)/C=C/C1=CC2=C(Cl)C(=O)C(C)(OC(C)=O)C(=O)C2=CN1CCCC(=O)O` (stereo not given), the Potency entry in assay [1] and in assay [3] was “inactive” throughout.

In the case of `CC1=C2CC3OC3(C)CCC3OC3(C)CC2OC1=O` (stereo not given), the Potency result in assay [1] and in assay [3] was “inactive” in each case.

As to `CC(C)[C@@H](C)/C=C/[C@@H](C)[C@H]1CC[C@H]2C3=CC=C4C[C@@H](O)CC[C@]4(C)[C@H]3CC[C@]12C`, the Potency result in assay [1] and in assay [3] was “inactive” in each case.

`CC1(C)CC[C@]2(C(=O)O)CC[C@]3(C)C(=CCC4[C@@]5(C)C[C@@H](O)[C@H](O)C(C)(C)C5CC[C@]43C)[C@@H]2[C@@H]1O` (stereo not given in full): the Potency result in assay [1] and in assay [3] was “inactive” each time.

Take `COC(=O)CC1(O)C(=O)Nc2ccccc21` (stereo not given): the Potency entry in assay [1] and in assay [3] was “inactive” each time.

Take `COc1ccccc1-n1c(SCC(=O)Nc2nc3ccc(C)cc3s2)nc2c(c1=O)SCC2`: the Potency result in assay [1] and in assay [3] was “inactive” in each case.

For the molecule `O=C(OCC12OC1C=CC(OC(=O)c1ccccc1)C2O)c1ccccc1` (stereo not given), the Potency result in assay [1] and in assay [3] was “inactive” in each case.

With `C=C1CC[C@H]2[C@@](C)(CCC[C@@]2(C)C(=O)O)[C@@H]1CCC(C)CCO` (stereo not given in full), the Potency entry in assay [1] and in assay [3] was “inactive” in each case.
